# Measured values from ChEMBL document CHEMBL3988442, “University of Dundee, Small-Polar-MMV Screening Library” (2021).
# In all, about 48,000 compounds went through this assay and about 13,000 (27%) showed an effect of 50% or more. This is one part of the list.
# Tested on: Wolbachia pipientis
# Assay: Anti-Wolbachia Cell-Based Screen
# Assay type: functional
# Parameters: scale not given: in the data most compounds retested in dose-response had high values
# Settings: 5 µM
row,SMILES,Percent Effect
1,CC(C(=O)NCC(C)(C)c1ccc2c(c1)OCO2)n1ccnc1 (centres undefined),97.89%
2,O=C(CCNC(=O)c1ccoc1)Nc1cc(F)ccc1F,-1.29%
3,Cc1ccc(NC(=O)C2CCc3ccccc3N2)cc1 (centres undefined),-1.128%
4,O=C(CNc1cc(F)ccc1OC(F)F)NCC(F)(F)F,-13.2%
5,Cc1cc(N2CCCN(C(=O)CSCC3CC3)CC2)ccn1,97.17%
6,O=C(c1ccoc1)N1CCn2cnc(COCC3CC3)c2C1,-6.66%
7,CC(C)c1noc(C2CCCN2S(=O)(=O)N2CCCCCC2)n1 (centres undefined),33.89%
8,COc1ncnc2c1CCN(c1cccc(F)c1)CC2,16.21%
9,CC(C)CN(C)Cc1c[nH]nc1-c1ccc(F)cc1F,-3.52%
10,Cc1ccccc1CNC(=O)N1C[C@H]2C[C@H](C(=O)N(C)C)[C@@H](C1)O2,-3.016%
11,COC(=O)c1ccc(CNC(=O)CN2C[C@@H](NC(C)=O)[C@H](C(C)C)C2)o1,2.567%
12,COc1ccc2cccc(CC(=O)NCCCc3n[nH]c(C)n3)c2c1,-4.195%
13,Cc1nccn1-c1cncc(C2CCCN2Cc2cccnc2)n1 (centres undefined),117.3%
14,N#Cc1c[nH]c(C(=O)N(Cc2ccc(O)cc2)CC2CC2)c1,-16.08%
15,Cc1c(C(=O)N2CCC(C(O)c3ccc(Cl)cc3)CC2)cnn1C (centres undefined),-1.505%
16,CN(C)c1ncccc1C(=O)N1CCCN(c2cccnn2)CC1,-6.134%
17,Cc1ccc2cccc(Oc3nc(C)c(C(=O)O)s3)c2n1,111%
18,N#Cc1ccc(CN2C[C@@H]3OCC(=O)N(CC(N)=O)[C@@H]3C2)cc1,-3.646%
19,O=C(NCCc1cc2nc(-c3ccncc3)ccn2n1)C1CCOCC1,126.4%
20,CCOCc1ncn2c1CN(C(=O)c1ccoc1)CC2,-9.138%
21,COCCCN(C)c1nc(-c2ccncc2)nc2c1CCN(C(C)=O)C2,7.228%
22,Cn1cc(C(=O)N2CCCC(Cc3cccc4ncccc34)C2)cn1 (centres undefined),153.9%
23,Cc1cc(C2CCCN2Cc2cc(=O)n(C)c(=O)n2C)on1 (centres undefined),-9.858%
24,COCCN(Cc1ccccc1Cl)c1nc(CCN)nc2ccccc12,116.2%
25,Fc1ccc2[nH]c(CO[C@H]3CN(CC4CC4)C[C@H]3F)nc2c1,-6.025%
26,CNC(=O)COC1COC2(CCN(Cc3cccnc3)CC2)C1.O=C(O)C(F)(F)F (centres undefined),120%

row,SMILES,Percent Effect
1,Cc1cncc(C(=O)N2CCCCC2c2nc[nH]n2)c1 (centres undefined),2.614%
2,CCc1cc(NC(=O)C2CCCN(C(=O)NCC(C)C)C2)[nH]n1 (centres undefined),96.52%
3,COc1ccc(CN2CCO[C@H]3CN(C4CCCC4)CC[C@H]3C2=O)cc1.O=C(O)C(F)(F)F,4.442%
4,O=C(O)C(F)(F)F.O=C(c1cccnc1)N1CCOC2(COCCN(c3cncnc3)C2)C1 (centres undefined),-2.912%
5,O=C(NC1CCCN(c2ccc(OC(F)F)cc2)C1)c1c[nH]nn1 (centres undefined),-1.773%
6,CN(C)c1ccc(NC(=O)N2CCc3sccc3C2)cn1,-14.46%
7,CC(C)(C)Oc1ccc(C(=O)N2CCOCC2c2ncon2)cc1 (centres undefined),0.1698%
8,Cc1cc(C[C@@H]2COC[C@@H]2NC(=O)CCN2Cc3ccccc3C2)on1,-14.09%
9,CCn1cnnc1C1CCN(C(=O)c2ccc(OC(C)C)nc2)CC1,106.8%
10,Cn1cc(C(=O)N2CC[C@H](N3CCOCC3)[C@H](CCCO)C2)cn1,-10.44%
11,CC(C)N(C)C(=O)C1CSCN1S(=O)(=O)c1cc(Cl)ccc1Cl (centres undefined),-2.04%
12,CC(C)(C)C(=O)N1CCN(Cn2nccc2-c2cccnc2)CC1,-27.57%
13,CCS(=O)(=O)NCCCNc1ncnc2cc(F)c(F)cc12,-7.857%
14,O=C(CCc1ccncc1)NCCOc1ncc(Cl)cc1Cl,-8.284%
15,CCc1cc(NCCNC(C)=O)nc(N2CCOCC2)n1,-17.29%
16,NC(=O)CCC1CCCN(c2ccc3ccc(F)cc3n2)C1 (centres undefined),91.08%
17,O=C1CC(N(C(=O)COc2ccc(F)cc2F)C2CC2)C(=O)N1 (centres undefined),87.23%
18,CCS(=O)(=O)N1CCC(Nc2c(F)cc(C#N)cc2F)CC1,12.27%
19,Cc1cn2c(n1)CCC(NC(=O)c1ccc(CS(C)(=O)=O)o1)C2 (centres undefined),-5.623%
20,CSCC(=O)N1C[C@@H](C)[C@](O)(C(C)C)C1,100.1%
21,OC1(CN2CCCC2)COCCN(c2noc(-c3ccccc3)n2)C1 (centres undefined),-20.3%
22,CN(C)CCO[C@H]1CN(Cc2ccoc2)[C@@H]2COC[C@H]12.O=C(O)C(F)(F)F.O=C(O)C(F)(F)F,-9.926%
23,Cc1noc(C)c1CN1CCC[C@]2(C[C@@H](Oc3ccccn3)CO2)C1.O=C(O)C(F)(F)F.O=C(O)C(F)(F)F,-19.05%
24,CC(C#N)CSc1ccccc1NCC(=O)NCc1cccs1 (centres undefined),-12.24%
25,CC(C)(C)c1nc2cc(NC(=O)Cn3ccc(=O)[nH]c3=O)ccc2o1,-2.056%
26,Cc1nnsc1C(=O)NCc1cccnc1N(C)C,-2.409%

row,SMILES,Percent Effect
1,CCc1nnc(NCc2cccc(OC)c2OC)o1,1.756%
2,CCNC(=O)[C@@H]1C[C@@H](NC(=O)c2cc(C)on2)CN1Cc1ccccn1,121.6%
3,COc1ccc(-c2cc3nn(CC(=O)NC(C)C)c(=O)n3c(C)n2)cc1,109.7%
4,CN(C)S(=O)(=O)Nc1ccc(Oc2ccc3c(c2)OCO3)cc1,102.4%
5,COc1ncc(-c2ccc(C(N)=O)cc2)c(OC)n1,99.76%
6,CCSCC(C)NCc1ccccc1-n1ccnc1 (centres undefined),26.03%
7,O=C(O)C(F)(F)F.O=C(O)C(F)(F)F.O=C(O)C(F)(F)F.c1coc(CN2CCC3(CC2)COCCN(CCN2CCCC2)C3)c1,10.77%
8,CN1CCN(CC2(O)CCCN(C(=O)Cc3cccc(O)c3)CC2)CC1 (centres undefined),188.6%
9,CNC(=O)CN1CCOCC2(CCCN(Cc3ccsc3)C2)C1.O=C(O)C(F)(F)F.O=C(O)C(F)(F)F (centres undefined),99.42%
10,O=S(=O)(c1cccs1)N1CCN2C[C@H](OCC3CC3)C[C@H]2C1,12.99%
11,CCN(CC1CCOC1)C(=O)CSCC(=O)Nc1ccc(C)cc1 (centres undefined),4.187%
12,CCOC(=O)N1CC(=O)N(Cc2ccc(OC)cc2)CC(O)C1 (centres undefined),85.47%
13,CC(C)(C)OC(=O)N1CCN(c2cccnc2)CC1C(=O)O (centres undefined),114.7%
14,Cc1cnn(CC2CCCN2C(=O)CCc2ccc3c(c2)OCO3)c1 (centres undefined),126.1%
15,CCCc1cc(NC2CCN(Cc3ccccn3)CC2)n2nccc2n1,4.154%
16,O=S(=O)(N1CCOCC1)N1CCOC(CCCc2ccccc2)C1 (centres undefined),5.354%
17,CNC(=O)CS(=O)(=O)C1CCN(S(=O)(=O)c2cccc(C(C)=O)c2)CC1,-4.98%
18,CS(=O)(=O)N1CCOCC2(CN(Cc3ccc(F)cc3)CCO2)C1.O=C(O)C(F)(F)F (centres undefined),-3.432%
19,Cc1cc(CN(C)Cc2cnc3c(c2)c(C)nn3C)no1,-2.389%
20,N#Cc1ccc(CN2CCC(CCc3ccc(O)cc3)CC2)cc1,-49.48%
21,CCC(C)(CC(=O)O)NC(=O)Cc1ccccc1Br (centres undefined),0.3012%
22,CC(C)n1cnnc1CN(C)C(=O)C1CCCN(CC(N)=O)C1 (centres undefined),92.86%
23,Cn1ccc(C(=O)N2CCC3(CCC(=O)N(C4CCCC4)C3)CC2)n1,5.203%
24,CN(C)c1cc(N2CCN(c3ccccn3)CC2)ncn1,109.8%
25,CCN(CCNC(=O)C1CCCN(C(C)=O)C1)c1ccccc1C (centres undefined),2.266%
26,O=C(NCCc1ccncc1)[C@@H]1CC[C@@H]2[C@@H](CCN2Cc2ccco2)O1.O=C(O)C(F)(F)F.O=C(O)C(F)(F)F,-6.425%

row,SMILES,Percent Effect
1,O=C(c1ccoc1)N1CCc2ncc(Cn3cccn3)n2CC1,85.84%
2,CC(C)(C)C(=O)NCCC(=O)Nc1cc(C#N)cn1C(C)(C)C,-12.46%
3,Cn1cnnc1CCNC(=O)c1ccccc1OC1CCC1,-17.05%
4,CC1=CC(C)(C)N(CN2C(=O)c3ccccc3C2=O)c2ccccc21,-12.76%
5,Cc1nnc(N2CCOC(Cn3cccn3)C2)c(C#N)c1C (centres undefined),-2.698%
6,Cc1ncsc1C(=O)N[C@@H](Cc1ccccc1)C(N)=O,5.528%
7,CCOC(=O)CCCN1CCCC(C(=O)Nc2ccc(Cl)cn2)C1 (centres undefined),-9.707%
8,CCN(CC)Cc1ccccc1NCc1c(C)noc1C,-28.25%
9,Cc1ccc(-c2nnc(C3CCCN3S(=O)(=O)c3cnn(C)c3C)o2)s1 (centres undefined),112%
10,CCc1nc(CC(=O)NC(C#N)CC)cs1 (centres undefined),-7.062%
11,Cc1ccc(C(=O)Nc2cc(C(N)=O)ccc2N2CCCCC2)cc1F,-3.619%
12,CNC(=O)c1cnn2c(C3CCCN3)ccnc12 (centres undefined),113.8%
13,CCOCC(=O)N1Cc2nccn2CC(CN(C)C)C1 (centres undefined),110.3%
14,COc1ccc(C2CC(=O)c3c(O)cc(O)cc3O2)cc1O (centres undefined),-2.499%
15,O=C1CCOC[C@]2(CN(Cc3ccccc3)C[C@H]2c2cccnc2)N1,97.51%
16,CC(C)n1cnnc1CN1C(=O)CCc2ccccc21,-28.4%
17,Cc1[nH]nc(CCC(=O)NCC2CCCN(C3CCCC3)C2)c1C (centres undefined),91.65%
18,CCC[C@H]1CN(c2nccc(OC)n2)C[C@@H]1NC(=O)C1CCOCC1,-2.049%
19,COC(=O)[C@@H]1CN(S(=O)(=O)c2ccccc2)CCN1S(C)(=O)=O,-4.195%
20,COCCCN1C(=O)CC[C@H]2CN(Cc3ccc4nonc4c3)CC[C@H]21,-13.98%
21,COc1ccc(CN2CCN(c3nccnc3OC)CC2=O)cc1,-6.7%
22,Cc1cc(-c2cc(C3CCOC3)c(C#N)c(N)n2)ccc1Cl (centres undefined),25.02%
23,O=C1CC(C2CCCCC2)c2c(n(C3CCCC3)[nH]c2=O)N1 (centres undefined),-0.7877%
24,CC1CCN(c2ncc3c(n2)CN(c2ccc4c(c2)OCO4)C3=O)CC1,-9.746%
25,CNC(=O)[C@@H](CC(C)C)N1CCC[C@H]1C(=O)N(C)Cc1cccnc1.Cl.Cl,6.21%
26,Cl.Cl.O[C@@H]1C[C@@](CNCc2cccc(Cl)c2)(COc2cccnc2)C[C@@H]1O,-8.733%
